Activation data for 91 compounds are collected here from PubChem BioAssay AID687014 (The Scripps Research Institute Molecular Screening Center, 2013).

Out of some 370,000 compounds screened, about 6,800 (1.8%) were called active. The sample holds actives, similar compounds and a random draw of the others, so the mix is not that of the screen.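 Rule for the calls: active = activation above a cutoff set at the mean of all screened compounds plus 3 SD (cut at about 10% in these data); inactive = the rest.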

This assay relates to Nuclear hormone receptor DAF-12 (Heterodera glycines), GAL4 fusion. In words: hgDAF-12 GAL4 fusion reporter activation – cell-based, luminescence, HEK293, UAS-luciferase, primary screen (AID 687014).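 Note: 0% = DMSO wells and 100% = sodium butyrate wells.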 The note with it: HEK293 GAL4-hgDAF12 UAS-luciferase reporter, agonist luminescence; at 6.8 µM; hits give high values; normalized to butyrate control.
As for `Cc1c(Br)c([N+](=O)[O-])nn1CC(=O)N1CCN(Cc2ccccc2)CC1`, the activation is 4.33% (inactive).

Turning to `N#Cc1c(NC(=O)C2CC(Cl)=CCC2C(=O)O)sc2c1CCCCC2` (stereo unspecified), the activation was -1.72% (inactive). Then `O=S1(=O)c2ccc(N3CCN(Cc4ccccc4F)CC3)cc2Oc2ccccc2CN1Cc1cn(Cc2ccc(Cl)cc2)nn1`, with 0.48% (inactive).

For `C#CCN([C@H](C(=O)OC)C(C)CC)S(=O)(=O)c1ccccc1Br` (stereo partly specified), the activation is 0.28% (inactive).

On to `Cc1cccc(/C(N)=N/OC(=O)c2ccccc2Cl)c1`, for which the activation was 22.6% (active).

For `Cc1cccc(NC(=S)NC(=O)c2ccc(Br)o2)c1`, the activation is 15.4% (active). Then `O=C(CCCCCn1c(=O)[nH]c2ccccc2c1=O)NCCc1c[nH]c2ccccc12`, with -0.27% (inactive); and `CCN(C(=O)[C@@H](C1CC1)[C@@H](O)c1ccc2ccccc2c1)c1ccccc1`, with -0.8% (inactive). `CCCCn1nnnc1C(c1cc2ccccc2o1)N(C)Cc1ccc(Cl)c(Cl)c1` (stereo unspecified): the activation was 4.88% (inactive). As to `Cc1nccn1CCC1CCCCN1C(=O)CCc1nnc(-c2ccsc2)o1` (stereo unspecified), the activation was -0.93% (inactive). Then `CC1CC(C)CN(CCC(=O)Nc2ccc3c(c2)CCC3)C1` (stereo unspecified), with -2.86% (inactive). `CC(=O)OC[C@@H]1CN(Cc2ccccc2)C[C@H](n2cnc3c(NCc4ccco4)ncnc32)O1`: the activation was 1.43% (inactive). Then `O=C(NCC1CCCO1)c1cc2c(s1)CCCC2` (stereo unspecified), with 7.29% (inactive); and `COc1ccc(C(NC(=O)C2CCN(CCCc3ccccc3)CC2)c2cccs2)cc1` (stereo unspecified), with -0.24% (inactive); and `CCOC(=O)c1c(S(=O)(=O)Nc2cccc(Cl)c2)c(C)n(C)c1C`, with -4.39% (inactive). For the compound `COc1ccc(Cc2nc3ccc(C(=O)NCC4CCOCC4)cc3o2)cc1OC`, the activation was 2.3% (inactive).

For `COc1ccc(OCc2cc(C(=O)NCC3(C)COC3)no2)c(Cl)c1`, the activation was 0.38% (inactive).

For the compound `Cc1cc(Br)cn2c(Cc3ccccc3C(F)(F)F)c(-c3ccc(C#N)cc3)nc12`, the activation is -0.23% (inactive).

For `O=C(NN=Cc1ccc2c(c1)CCC2)c1ccccc1O`, the activation was 14.7% (active).

`COc1ccc(/C=C/C(=O)OCC(=O)Nc2cccc(Oc3ccccc3)c2)c(OC)c1`: the activation is 2.49% (inactive). Then `Cc1sc2nc(SCC(=O)c3ccc(O)c(O)c3)n(Cc3ccco3)c(=O)c2c1C`, with -0.58% (inactive); and `CC(=O)N1CCc2cc(S(=O)(=O)NCCC(=O)N3CCCC3)ccc21`, with 0.07% (inactive). Then `COc1ccc(CCc2nc(-c3cccs3)no2)cc1`, with 11.6% (active); and `CC(=O)c1cc(C#N)c(N2CC(C)OC(C)C2)nc1C` (stereo unspecified), with 0.39% (inactive).

Regarding `Cc1ccc(C2=CCN(C)C(=O)N2c2ccc(Cl)cc2)cc1`, the activation was 7.34% (inactive).

Turning to `Cc1cccc(NC(=O)Cc2ccc(Br)cc2)n1`, the activation is 3% (inactive). For `COc1ccc2cc(C(=O)C3CCCN(C(=O)c4sc(C)nc4C)C3)ccc2c1` (stereo unspecified), the activation is -1.02% (inactive). As to `COc1ccc(C(=O)Nc2ccnn2C2CCN(Cc3ccncc3)CC2)cc1`, the activation was -1.76% (inactive). The figure for `C/C(=N\Nc1nc2ccccc2[nH]1)c1cccs1` is 12.3% (active); for `COc1cccc(NC(=O)N(C)C[C@@H]2OCc3cn(nn3)CCCC(=O)N([C@@H](C)CO)C[C@H]2C)c1` it is -1.94% (inactive); for `S=c1[nH]nc(/C=C/c2ccccc2)o1` it is 4.59% (inactive).

For `O=Cc1ccc(OCc2cn3ccccc3n2)cc1`, the activation is 12.9% (active). The figure for `N#Cc1ccc(OCC(=O)Nc2nc(-c3ccccn3)cs2)cc1` is -6.22% (inactive); for `O=C(NCCOc1ccccc1)c1ccccc1F` it is 15% (active). The figure for `COc1ccc(C2CC(c3cccs3)=Nc3ccccc3S2)cc1OC` (stereo unspecified) is 6.91% (inactive); for `CN1CCN(/N=C/c2ccc(-c3ccc([N+](=O)[O-])cc3)o2)CC1` it is 10.5% (active); for `COc1cccc(CNC(=O)Cn2c(=O)oc3cc(S(=O)(=O)N4CCCCC4)ccc32)c1` it is -2.85% (inactive).

Take `COC(=O)c1ccc(CN2C(=O)[C@]3(OCCC=C[C@H]3C)c3c(Br)cccc32)cc1`: the activation is 4.21% (inactive). The figure for `C/C(=N/NC(=S)Nc1ccccc1)c1ccc2c(c1)OCO2` is 10.2% (inactive); for `O=c1c2c(nc3cc(-c4cccc(Cl)c4)[nH]n13)CCCC2` it is 18.1% (active). Then `CSc1ccc(C=Nn2c(-c3ccc(F)cc3)n[nH]c2=S)cc1`, with -2.14% (inactive); and `COc1ccc2nc(-c3ccccn3)ccc2c1`, with 14.8% (active). The figure for `O=C1CC(c2ccc3c(c2)OCO3)N=C2N(CC3CC3)C/C(=C/c3ccccc3)N12` (stereo unspecified) is -2.7% (inactive); for `CCOC(=O)[C@H]1CCC[C@@H](NS(=O)(=O)c2ccc(NC(C)=O)cc2)C1` it is 1.29% (inactive); for `COc1ccc(-n2c(COc3ccccc3)nnc2SCC(=O)Nc2ccc3c(c2)OCO3)cc1` it is -2.9% (inactive). Regarding `COc1ccc(-c2cc(-c3nnc(SCC(=O)Nc4cccc5ccccc45)n3N)[nH]n2)cc1`, the activation was -0.33% (inactive). The figure for `O=C(OCC(=O)N1CCOCC1)c1ccc2ccccc2c1` is 4.48% (inactive). Then `Nc1nc2c(ncn2[C@@H]2O[C@H](C(=O)N[C@@H](Cc3ccccc3)C(=O)NCc3ccccc3)[C@@H](O)[C@H]2O)c(=O)[nH]1`, with -2.72% (inactive); and `O=C(Nc1ccc(Cl)c(Cl)c1)c1ccccc1NC(=O)C1CC=CCC1C(=O)O` (stereo unspecified), with 15.7% (active); and `C[N+](C)(C)CCNC(=O)c1c[nH]c2ccccc12`, with 0.11% (inactive). Then `O=C1Oc2ccccc2C(=O)/C1=C/c1ccccc1O`, with -1.59% (inactive); and `Oc1oc(-c2ccccc2Br)nc1/C=N/c1ccccn1`, with 10.8% (active).

Take `COc1cc(OC)cc(-c2cc3ccc(F)cc3cn2)c1`: the activation is 8.86% (inactive). `COc1ccc(CNC(=O)COC(=O)c2sccc2C)cc1OC`: the activation was 0.76% (inactive). Then `O=C(COc1ccc(S(=O)(=O)N2CCCC2)cc1[N+](=O)[O-])N1CCCCC1`, with -0.16% (inactive); and `COc1ccc(-c2cn3cccnc3n2)cc1`, with 14.7% (active); and `CCCC1(C(=O)OCC)NC(c2ccc(N(C)C)cc2)C2C(=O)N(c3ccc4c(c3)OCCO4)C(=O)C21` (stereo unspecified), with -2.1% (inactive). The figure for `CC1CCN(C(=S)c2ccc(-c3ccc(Cl)cc3Cl)o2)CC1` is -2.32% (inactive); for `CC(=O)C1(C(=O)Nc2nccs2)CC(c2ccccc2C(F)(F)F)=NO1` (stereo unspecified) it is 0.67% (inactive). Then `O=C(/C=C/c1cnc2ccccc2n1)NC1CCCCCC1`, with 11.9% (active).

As to `N#CC(=C1SC=CS1)c1nc(-c2ccccc2)cs1`, the activation is 8.13% (inactive).

On to `COC(=O)C1CN(CCc2ccccc2)CCS(=O)(=O)N1Cc1cccc(Cl)c1` (stereo unspecified), for which the activation was -0.51% (inactive). Then `COc1ccc(-c2csc3nc(-c4ccccc4F)oc(=O)c23)cc1OC`, with -0.2% (inactive).

Take `Cc1ccc(Nc2nc(-c3ccc(O)cc3O)cs2)nc1`: the activation was 11% (active). Then `Cc1ccoc1C(=O)Nc1cccc(Oc2ccccc2)c1`, with 11.7% (active); and `C=CCOc1c2ccc(C(=O)N(CC)c3ccc(OC)cc3)cc2nn1C`, with -1.06% (inactive); and `COc1ccc(C(=O)CSc2nnc(-c3cnccn3)n2-c2ccc(C)cc2)cc1`, with -1.45% (inactive). Then `CN(C(=O)COC(=O)c1cc(=O)[nH]c2ccccc12)C1CCCCC1`, with 6.7% (inactive).

As for `CCc1c(-c2ccccc2OC)ncn1CCc1ccccc1OC`, the activation is -2.96% (inactive).

Take `N#CCSc1nc2ccc(N3CCOCC3)cc2c(=O)n1CCc1ccccc1`: the activation is -1.34% (inactive). Then `Cc1ccc(NC(=O)c2sccc2C)cc1[N+](=O)[O-]`, with 14.2% (active); and `Cc1ccc(C)c(NC(=O)CCS(=O)(=O)c2ccccc2)c1`, with -2.63% (inactive).

With `CCOC(=O)c1c(Cc2ccc(Cl)cc2)c[nH]c1C`, the activation was 12.8% (active). Turning to `CCCCCCCCN1C(=O)[C@@H](CC(=O)NCc2ccc(C)o2)C[C@@]2(C(=O)OC)C1=C[C@H](C(C)(C)C)O[C@@H]2C`, the activation is -0.08% (inactive).

`COc1ccc2nc3n(c(=O)c2c1)-c1ccc(Cl)cc1C(=O)NC3Cc1ccccc1` (stereo unspecified): the activation is -2.62% (inactive). Then `Cc1ccnc(-n2sc3ccccc3c2=O)n1`, with 4.36% (inactive); and `COc1cccc(CNC(=O)C2CCCN(c3nc4ccccc4o3)C2)c1OC` (stereo unspecified), with 1.01% (inactive). With `COC(=O)c1c(C(=O)OC)c(-c2cccc(C)c2)n2c1CS(=O)C2` (stereo unspecified), the activation was 2.79% (inactive). With `CC1=C(C(=O)N2CCOCC2)CC(CC(=O)NCCCN(C)C)C(=O)N1Cc1ccc(C(C)(C)C)cc1` (stereo unspecified), the activation is 1.86% (inactive).

Regarding `COc1ccc(CC(=O)Nc2cc(S(=O)(=O)N3CCCCC3)ccc2N2CCN(C)CC2)cc1`, the activation is -1.77% (inactive). The figure for `NS(=O)(=O)c1ccc(CCNC(=O)CNC(=O)Cc2ccccc2)cc1` is 0.79% (inactive); for `O=C(NCc1cccc(CNC(=O)Nc2cccc(O)c2)c1)Nc1cccc(O)c1` it is -0.42% (inactive); for `Nc1ncnc2c1ncn2[C@@H]1O[C@H](C(=O)N2CCSC2)[C@@H](O)[C@H]1O` it is -0.23% (inactive). Then `COc1ccc(C#CCNCc2ccc(OC)cc2OC)cc1`, with -1.32% (inactive); and `O=C(Nc1ccccc1C(=O)NCCCn1ccnc1)c1ccc(Cl)cc1Cl`, with -1.62% (inactive); and `CCOC(=O)N1CCN(C(=O)C[C@H]2C[C@@]3(C(=O)OC)C(=C[C@H](C(C)(C)C)O[C@@H]3C)N(Cc3ccc(Cl)cc3Cl)C2=O)CC1`, with 0% (inactive). Then `O=C(O)C1CC=CCC1C(=O)NCCc1ccccc1` (stereo unspecified), with -1.34% (inactive); and `COc1cccc(CNCc2ccc3c(c2)OCO3)c1`, with -0.87% (inactive). In the case of `CCOC(=O)[C@]12CCCCC/C=C\1N(Cc1ccc(OC)cc1)C(=O)[C@H]2CC(=O)NCc1ccc(C)o1`, the activation was -1.27% (inactive). For the compound `c1ccc(CN=C2Nc3ccccc3CS2)nc1`, the activation was 15% (active). The figure for `CC(=O)NC(c1cccc(F)c1)c1nc(-c2cccc(F)c2)cs1` (stereo unspecified) is 1.2% (inactive).
